In PMC5540273 (PLoS ONE, 2017):

What follows are compounds tested on T1, p38-gamma. Conditions: concentration: 1 μM, replicates: in singlicate; n = 1.
T1 construct: gene MAPK12
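Note: KINOMEscan kinase panel screen.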

First: COC(=O)C(Cc1ccccc1)NC(=O)NC1CCN(c2ccnc(Nc3ccc(F)cc3)n2)C1 (stereo not shown) [GSK1379714]
Second: COc1cccc(CNC(=O)NC2CCN(c3ccnc(Nc4ccc(F)cc4)n3)C2)c1 (stereo not shown) [GSK1379723]
The “%Inh” value of the first is higher: 12% for the first, 0% for the second.

Cc1c(Cn2c3ccccc3n3c(=O)cc(N4CCOCC4)nc23)cccc1C(F)(F)F [GSK2306394] and Cc1c(Cn2c(C)c(C)n3c(=O)cc(N4CCOCC4)nc23)cccc1C(F)(F)F [GSK2328680] are the same in “%Inh” value: 0% for the first, 0% for the second.

Going from CC(=O)c1c(C)c2cnc(Nc3ccc(N4CCNCC4)cn3)nc2n(C2CCCC2)c1=O to O=C(Nc1n[nH]c2nc(-c3cccs3)c(Br)cc12)C1CCCC1 [SB-743341], the “%Inh” value rises from 6% to 13%.

COc1ccc(Nc2nccc(NCCNC(=O)Nc3cc(C)ccc3C)n2)cc1 [GSK1379899] and COC(=O)c1cccc(NC(=O)NC2CCN(c3ccnc(Nc4ccc(OC)cc4)n3)C2)c1 (stereo not shown) [GSK1379746] are the same in “%Inh” value: 0% for the first, 0% for the second.

Compared with Cc1ccc(NC(=O)Nc2ccccc2)cc1-c1ccc(C(=O)Nc2ccncc2)cc1 [GSK1398471], Cc1ccc(NC(=O)Nc2ccccc2F)cc1-c1ccc(C(=O)Nc2ccncc2)cc1 [GSK1398477] is lower in “%Inh” value: 12% for the first, 0% for the second.

Compared with Cc1ccc(-c2nc(Nc3ccncc3)c3ccccc3n2)s1 [GSK189015], Fc1ccc(-c2nn3cccc(F)c3c2-c2ccncc2)cc1 [GW475620] is lower in “%Inh” value: 12% for the first, 0% for the second.

First: COc1ccc2cc(-c3nc(-c4ccccc4C(C)C)[nH]c3-c3ccncc3)ccc2c1 [SB-660566]
Second: COc1cccc(NC(=O)Nc2ccc(C)c(-c3ccc(C(=O)Nc4ccncc4)cc3)c2)c1 [GSK1398474]
The “%Inh” value of the first is lower: 0% for the first, 27% for the second.

Going from Cc1ccc(NC(=O)Nc2ccc(Cl)c(C(F)(F)F)c2)cc1-c1ccc(C(=O)Nc2ccncc2)cc1 [GSK1398470] to Cc1ccc(NC(=O)c2ccc(Cl)cc2)cc1-c1ccc(C(=O)Nc2ccncc2)cc1 [GSK1398467], the “%Inh” value falls from 27% to 0%.

COc1ccc(-c2coc3ccc(-c4nnc(C)o4)cc23)cc1 and COc1ccc(CSc2nnc(-c3ccc4ncsc4c3)o2)cc1C(F)(F)F are the same in “%Inh” value: 0% for the first, 0% for the second.

Compared with Fc1ccc(-c2nc[nH]c2-c2ccncc2)cc1 [SB-217360], CSc1ccc(-c2nc3n(c2-c2ccncc2)CCC3)cc1 [SKF-105561] is lower in “%Inh” value: 39% for the first, 30% for the second.

Cn1cnc2c(N)ncnc21 [SKF-97623] and CNc1cc(-c2ccc3c(N)n[nH]c3c2)nc(N)n1 [GSK2224810] are the same in “%Inh” value: 0% for the first, 0% for the second.

First: CS(=O)(=O)CCNCc1nc(-c2ccc3ncnc(Nc4ccc5c(cnn5Cc5ccccc5)c4)c3c2)cs1.Cl.Cl [GW569716]
Second: CS(=O)(=O)Cc1ccc(Nc2nccc(-c3c(-c4cccc(NC(=O)C5CCCCC5)c4)nn4ncccc34)n2)cc1 [GSK350559]
The “%Inh” value of the first is lower: 0% for the first, 43% for the second.

Compared with O=C(Nc1n[nH]c2cc(-c3ccsc3)ccc12)C1CC1 [SB-732932], O=C(Nc1n[nH]c2nc(-c3cccs3)c(Br)cc12)C1CC1 [SB-735297] is lower in “%Inh” value: 28% for the first, 0% for the second.

First: CCc1ccc(-c2ccc3c(c2)-c2n[nH]cc2S(=O)(=O)N3C)cc1
Second: COc1nccc(-c2c(-c3ccc(F)cc3)ncn2CCCN2CCOCC2)n1 [SB-282852]
The “%Inh” value of the first is lower: 0% for the first, 46% for the second.

First: COc1ccc(Nc2nccc(N3CCC(NC(=O)C(C)c4ccc(Cl)cc4)CC3)n2)cc1 (stereo not shown) [GSK1379812]
Second: COc1ccc(Nc2nccc(N3CCC(NC(=O)c4cc5ccccc5s4)C3)n2)cc1 (stereo not shown) [GSK1379738]
The “%Inh” value of the first is lower: 2% for the first, 9% for the second.

c1ccc(-c2ccnc3[nH]ccc23)cc1 [SB-693578] and FC(F)(F)c1ccccc1-c1cc(-c2c[nH]nc2-c2ccccn2)ccn1 [GW679396] are the same in “%Inh” value: 0% for the first, 0% for the second.

Compared with COc1cc2ncnc(Nc3cccc(Br)c3)c2cc1OC.Cl [GI230329], CC(C)c1ccc(O)cc1Nc1ccnc2ccc(C(F)(F)F)cc12 [GW482059] is lower in “%Inh” value: 66% for the first, 0% for the second.

Compared with CNCc1ccc2nc(NC(=O)c3ccc(C(C)(C)C)cc3)cn2c1, O=C1NC(=O)C(c2ccc(Cl)cc2)=C1Nc1ccc(O)cc1 [SB-340867] is lower in “%Inh” value: 26% for the first, 0% for the second.

In the case of CC(C)c1cc(-c2ccc3c(N)n[nH]c3c2)nc(N)n1 [GSK2250882], the “%Inh” value is reported as 43%.
